Common to all, as to conditions: mRNA level, 48 h; actives raise or lower the signal
Read-out in assay [1]: Bcl-2 (BAX) gene, BAX (gene 581)
Briefly: LTEA_HepaRG_BAX: Life Technologies and Expression Analysis (LTEA) Assay for Bcl-2 (BAX) gene using HepaRG (AID 2283470). The gist of the method:
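Gene expression measured by Fluidigm qRT-PCR with three housekeeping genes for normalisation. HepaRG cells, plated 48 h beforehand, treated 48 h at up to 100 uM (8-point, half-log) in 0.5% DMSO. Bidirectional fitting versus DMSO.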

Read-out in assay [2]: adenosine kinase (ADK) gene, ADK (gene 132)
Briefly: LTEA_HepaRG_ADK: Life Technologies and Expression Analysis (LTEA) Assay for adenosine kinase (ADK) gene using HepaRG (AID 2283471). The method in brief: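 Read-out is ADK transcript level measured by qRT-PCR and normalised to three housekeeping genes. Cells are human HepaRG, dosed for 48 h at up to 100 uM in 0.5% DMSO. Gain or loss of signal is fitted against DMSO controls.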

Read-out in assay [3]: Alpha-fetoprotein (AFP) gene, AFP (gene 174)
Nature of the assay: LTEA_HepaRG_AFP: Life Technologies and Expression Analysis (LTEA) Assay for Alpha-fetoprotein (AFP) gene using HepaRG (AID 2283472). The method in brief:
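AFP transcript measured by TaqMan qRT-PCR with three housekeeping genes for normalization, after 48 h chemical treatment of HepaRG cells (top 100 uM, half-log steps, 0.5% DMSO). Gain or loss fitted against vehicle.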

Read-out in assay [4]: BCL2L11 (gene 10018)
Briefly: LTEA_HepaRG_BCL2L11: Life Technologies and Expression Analysis (LTEA) Assay for Bcl-2 (BCL2L11) gene using HepaRG (AID 2283473). The gist of the method:
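Human hepatic HepaRG cultures are treated 48 h with test chemicals (maximum 100 uM, 0.5% DMSO vehicle). Expression of BCL2L11 is measured by qRT-PCR against ACTB, GAPDH and POLR2A, with activity in either direction scored relative to vehicle.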

Read-out in assay [5]: Apolipoprotein A-V (APOA5) gene, APOA5 (gene 116519)
Briefly: LTEA_HepaRG_APOA5: Life Technologies and Expression Analysis (LTEA) Assay for Apolipoprotein A-V (APOA5) gene using HepaRG (AID 2283474). The gist of the method: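 Concentration-response of APOA5 expression in HepaRG: eight half-log doses to 100 uM, 48 h, qRT-PCR normalized to ACTB/GAPDH/POLR2A, bidirectional fitting with 0.5% DMSO as baseline.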

Read-out in assay [6]: Apoptosis regulator Bcl-2 (Homo sapiens) (UniProt P10415)
Nature of the assay: LTEA_HepaRG_BCL2: Life Technologies and Expression Analysis (LTEA) Assay for Bcl-2 gene using HepaRG (AID 2283475). The method in brief: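 qRT-PCR of BCL2 transcript, normalized to three housekeeping genes (ACTB, GAPDH, POLR2A), after 48 h chemical exposure of HepaRG cells; concentrations top 100 uM with half-log dilutions, 0.5% DMSO vehicle, duplicates; changes up or down fitted relative to vehicle.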

Read-out in assay [7]: Bcl-2 (BID) gene, BID (gene 637)
Nature of the assay: LTEA_HepaRG_BID: Life Technologies and Expression Analysis (LTEA) Assay for Bcl-2 (BID) gene using HepaRG (AID 2283476). The gist of the method: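 Duplicate 48 h treatments of HepaRG cells in serum-free induction medium spanned 100 uM downward in half-log steps, 0.5% DMSO. Transcript change quantified by qRT-PCR against three housekeeping genes, fitted up or down versus DMSO.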

Read-out in assay [8]: Caspase-3 (Homo sapiens) (UniProt P42574)
Briefly: LTEA_HepaRG_CASP3: Life Technologies and Expression Analysis (LTEA) Assay for cysteine-aspartic acid protease (CASP3) using HepaRG (AID 2283477). The method in brief:
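Transcript-level assay: CASP3 mRNA in human HepaRG after 48 h treatment, eight half-log concentrations from 100 uM in 0.5% DMSO, quantified by qRT-PCR.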

Read-out in assay [9]: Cytochrome P450 (CYP24A1), CYP24A1 (gene 1591)
Briefly: LTEA_HepaRG_CYP24A1: Life Technologies and Expression Analysis (LTEA) Assay for Cytochrome P450 (CYP24A1) using HepaRG (AID 2283478). The gist of the method: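 Gene expression of CYP24A1 by TaqMan qRT-PCR in HepaRG after 48 h treatment, highest concentration 100 uM; activity fitted in both directions relative to DMSO vehicle.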

Read-out in assay [10]: Cytochrome P450 (CYP1A2), CYP1A2 (gene 1544)
Briefly: LTEA_HepaRG_CYP1A2: Life Technologies and Expression Analysis (LTEA) Assay for Cytochrome P450 (CYP1A2) using HepaRG (AID 2283479). The method in brief: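 In duplicate wells, HepaRG cultures maintained in 0.5% DMSO were treated 48 h across an 8-point, half-log series topping at 100 uM; phenobarbital (1 mM) served as induction control. Expression was read by qRT-PCR.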

Read-out in assay [11]: cysteine-aspartic acid protease (CASP8), CASP8 (gene 841)
Briefly: LTEA_HepaRG_CASP8: Life Technologies and Expression Analysis (LTEA) Assay for cysteine-aspartic acid protease (CASP8) using HepaRG (AID 2283480). The method in brief: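 Concentration-response in duplicate up to 100 uM (half-log steps, 0.5% DMSO) on differentiated HepaRG cultures for 48 h. Expression change of CASP8 mRNA is determined by TaqMan qRT-PCR with housekeeping-gene normalization.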

Read-out in assay [12]: Cytochrome P450 (CYP2B6), CYP2B6 (gene 1555)
Briefly: LTEA_HepaRG_CYP2B6: Life Technologies and Expression Analysis (LTEA) Assay for Cytochrome P450 (CYP2B6) using HepaRG (AID 2283481). The method in brief:
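Human HepaRG, 48 h dosing, 0.5% DMSO vehicle, top dose 100 uM. CYP2B6 transcript by qRT-PCR, housekeeping-normalized, bidirectional curve fit.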

Read-out in assay [13]: Cytochrome P450 2C19 (Homo sapiens) (UniProt P33261)
Nature of the assay: LTEA_HepaRG_CYP2C19: Life Technologies and Expression Analysis (LTEA) Assay for CYP2C19 using HepaRG (AID 2283482). The gist of the method: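 Endpoint: CYP2C19 mRNA change, bidirectional fit vs 0.5% DMSO. Cells: HepaRG, 48 h exposure, eight-point series topping at 100 uM. Quantitation: qRT-PCR normalized to ACTB, GAPDH, POLR2A.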

Read-out in assay [14]: CYP2C8 (gene 1558)
Nature of the assay: LTEA_HepaRG_CYP2C8: Life Technologies and Expression Analysis (LTEA) Assay for CYP2C8 using HepaRG (AID 2283483). The gist of the method:
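This is a transcriptional endpoint in HepaRG cultures: 48 h exposure, highest concentration 100 uM. CYP2C8 mRNA is quantified by TaqMan qRT-PCR.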

Read-out in assay [15]: CYP2C9 (gene 1559)
Briefly: LTEA_HepaRG_CYP2C9: Life Technologies and Expression Analysis (LTEA) Assay for CYP2C9 using HepaRG (AID 2283484). The gist of the method:
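Eight-point concentration-response (highest 100 uM, half-log dilutions) in HepaRG cells for 48 h; CYP2C9 expression by qRT-PCR normalized to ACTB, GAPDH, POLR2A. Bidirectional fit, DMSO baseline.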

Read-out in assay [16]: CYP2E1 (gene 1571)
Briefly: LTEA_HepaRG_CYP2E1: Life Technologies and Expression Analysis (LTEA) Assay for CYP2E1 using HepaRG (AID 2283485). The method in brief:
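CYP2E1 transcript measured by Fluidigm qRT-PCR against three housekeeping genes in human HepaRG cells treated 48 h (top 100 uM, half-log steps, 0.5% DMSO vehicle). Gain or loss fitted relative to DMSO baseline.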

Read-out in assay [17]: Cytochrome P450 3A4 (Homo sapiens) (UniProt P08684)
Briefly: LTEA_HepaRG_CYP3A4: Life Technologies and Expression Analysis (LTEA) Assay for CYP3A4 using HepaRG (AID 2283487). The method in brief:
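HepaRG, 48 h exposure, 8-pt CRC from 100 uM (half-log), 0.5% DMSO, duplicates; serum-free induction medium. Readout: CYP3A4 mRNA, qRT-PCR, ACTB/GAPDH/POLR2A normalization. Bidirectional fit vs DMSO.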

Read-out in assay [18]: DNA damage-inducible transcript 3 (DDIT3), DDIT3 (gene 1649)
Briefly: LTEA_HepaRG_DDIT3: Life Technologies and Expression Analysis (LTEA) Assay for DNA damage-inducible transcript 3 (DDIT3) using HepaRG (AID 2283488). The gist of the method:
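DDIT3 transcript was quantified by qRT-PCR with ACTB/GAPDH/POLR2A normalization after 48 h chemical treatment of differentiated HepaRG cells in 0.5% DMSO. Dosing was eight-point, half-log, top 100 uM, duplicate wells. Curves fitted bidirectionally versus DMSO.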

Read-out in assay [19]: Pro-epidermal growth factor (Homo sapiens) (UniProt P01133)
Briefly: LTEA_HepaRG_EGF: Life Technologies and Expression Analysis (LTEA) Assay for Epidermal growth factor (EGF) using HepaRG (AID 2283489). The method in brief:
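Concentration-response mRNA assay: HepaRG cells dosed 48 h (max 100 uM, 0.5% DMSO), EGF measured by qRT-PCR and normalized to ACTB/GAPDH/POLR2A.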

Read-out in assay [20]: CYP4A11 (gene 1579)
Briefly: LTEA_HepaRG_CYP4A11: Life Technologies and Expression Analysis (LTEA) Assay for CYP4A11 using HepaRG (AID 2283486). The gist of the method: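 Human hepatic HepaRG cultures receive duplicate 48 h exposures across a concentration-response series topping at 100 uM. Expression changes in CYP4A11 are measured by qRT-PCR relative to DMSO controls.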

The structures appear in SMILES notation. Calls of active or inactive are those of the source. Rule for the calls: active = hit-call score of the fitted dose curve at least 0.9, where 1 is the maximum; inactive = score below 0.9.

Sequence of Caspase-3 (Homo sapiens) (P42574 whole entry, looked up): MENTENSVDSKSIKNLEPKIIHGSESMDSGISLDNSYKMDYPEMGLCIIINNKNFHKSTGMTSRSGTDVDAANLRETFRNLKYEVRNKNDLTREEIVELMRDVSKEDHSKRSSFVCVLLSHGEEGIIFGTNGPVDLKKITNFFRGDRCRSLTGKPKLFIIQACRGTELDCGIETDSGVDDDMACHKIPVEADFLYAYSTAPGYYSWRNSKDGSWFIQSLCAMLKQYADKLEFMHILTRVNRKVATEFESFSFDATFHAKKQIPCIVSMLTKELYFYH
Sequence of Cytochrome P450 2C19 (Homo sapiens) (P33261 whole entry, looked up): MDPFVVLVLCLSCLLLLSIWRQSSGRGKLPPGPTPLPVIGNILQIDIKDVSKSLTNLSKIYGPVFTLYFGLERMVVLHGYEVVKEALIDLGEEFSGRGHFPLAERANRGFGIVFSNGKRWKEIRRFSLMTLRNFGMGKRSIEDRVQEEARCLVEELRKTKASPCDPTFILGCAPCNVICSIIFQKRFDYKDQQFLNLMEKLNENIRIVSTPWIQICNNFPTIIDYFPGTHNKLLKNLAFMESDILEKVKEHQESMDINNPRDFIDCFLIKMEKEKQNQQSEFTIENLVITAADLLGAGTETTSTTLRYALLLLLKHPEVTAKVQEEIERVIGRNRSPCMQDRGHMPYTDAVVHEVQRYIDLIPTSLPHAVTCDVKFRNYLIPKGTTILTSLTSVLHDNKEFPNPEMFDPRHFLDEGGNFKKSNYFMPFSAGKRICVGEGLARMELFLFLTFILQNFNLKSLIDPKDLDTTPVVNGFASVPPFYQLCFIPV
Sequence of Apoptosis regulator Bcl-2 (Homo sapiens) (P10415 whole entry, looked up): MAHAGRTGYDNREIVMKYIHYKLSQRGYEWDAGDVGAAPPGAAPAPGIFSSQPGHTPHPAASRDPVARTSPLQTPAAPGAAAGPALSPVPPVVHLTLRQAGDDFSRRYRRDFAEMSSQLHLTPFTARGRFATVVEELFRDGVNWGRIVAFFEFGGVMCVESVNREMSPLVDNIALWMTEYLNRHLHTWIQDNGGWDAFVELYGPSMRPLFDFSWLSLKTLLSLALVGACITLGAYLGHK
Sequence of Cytochrome P450 3A4 (Homo sapiens) (P08684 whole entry, looked up): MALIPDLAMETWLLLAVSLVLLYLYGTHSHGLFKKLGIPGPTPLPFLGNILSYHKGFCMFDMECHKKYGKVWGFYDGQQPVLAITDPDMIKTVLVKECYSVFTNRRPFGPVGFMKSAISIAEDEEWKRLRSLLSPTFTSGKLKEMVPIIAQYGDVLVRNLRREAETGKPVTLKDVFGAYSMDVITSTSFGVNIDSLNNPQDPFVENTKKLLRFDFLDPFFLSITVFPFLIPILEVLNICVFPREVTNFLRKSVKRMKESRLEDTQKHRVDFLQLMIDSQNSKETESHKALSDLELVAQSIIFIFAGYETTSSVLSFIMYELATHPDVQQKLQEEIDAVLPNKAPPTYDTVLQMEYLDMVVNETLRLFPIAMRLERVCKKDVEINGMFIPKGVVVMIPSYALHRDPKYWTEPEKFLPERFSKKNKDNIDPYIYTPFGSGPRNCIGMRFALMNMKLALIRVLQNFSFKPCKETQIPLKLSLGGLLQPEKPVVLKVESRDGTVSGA

Consider `CCCCC(C#N)(Cn1cncn1)c1ccc(Cl)cc1` (configuration not stated), for which the result in assay [1], in assay [2], in assay [4], in [5], in assay [6] and in assay [7] was inactive. The molecule was called inactive in [8], in [9], in assay [11], in [15] and in assay [19]. For the same molecule, the AC50 in assay [3] was 67 µM (active); in assay [10], 19.3 µM (active); in assay [12], 3.06 µM (active); in assay [13], 5.75 µM (active); in assay [14], 12.1 µM (active); in [16], 50 µM (active). Besides, the AC50 in assay [17] is 4.85 µM (active); in assay [18] it was 67.8 µM (active).
For the molecule `O=C(Nc1ccccc1-c1ccc(Cl)cc1)c1cccnc1Cl`, the molecule was classed as inactive in assay [1], in [2], in assay [4], in assay [5], in assay [6] and in [7]. The molecule was classed as inactive in [8], in [9], in [11], in [13], in [14] and in assay [15]. In addition, the molecule was called inactive in assay [20], in [18] and in assay [19]. Besides, the AC50 was 52.5 µM (active) in assay [3], 1.62 µM (active) in assay [12] and 52.5 µM (active) in assay [16].
As to `CO/N=C(/C1=NOCCO1)c1ccccc1Oc1ncnc(Oc2ccccc2Cl)c1F`, the AC50 in assay [1] is 31.3 µM (active); in assay [3], 18.2 µM (active); in assay [4], 27.7 µM (active); in [5] it was 23.6 µM (active); in assay [6] it was 29.7 µM (active); in assay [12] it was 21.1 µM (active). Besides, the AC50 in assay [13] is 29.5 µM (active); in assay [15] it was 25.2 µM (active); in assay [16] it was 7.94 µM (active); in [20], 14.2 µM (active); in [17], 30.5 µM (active); in assay [18] it was 25.1 µM (active). Besides, the call in assay [2], in [7], in assay [8], in assay [9], in [11] and in [19] was inactive.
In the case of `CN/C(=N\[N+](=O)[O-])NCc1cnc(Cl)s1`, the molecule was classed as inactive in assay [1], in [2], in [4], in assay [5], in [6] and in [7]. Further, the call in assay [8], in [9], in [11], in assay [13], in assay [15] and in assay [17] was inactive. For the same molecule, the outcome in assay [18] and in assay [19] was inactive. Further, the AC50 in assay [3] is 50 µM (active); in assay [12], 30.8 µM (active); in [16], 50 µM (active).
